From PubChem BioAssay AID504832 (National Center for Advancing Translational Sciences (NCATS), 2011) come the findings set out here.

Out of some 310,000 compounds screened, about 18,000 (5.8%) were called active. Not shown: some 22% with an inconclusive outcome. The call rests on the fitted dose curve; in most records, active means well fitted inhibition curve with a large enough effect; inconclusive means small, poorly fitted or top-dose-only effect, or another doubt; inactive means no such curve, though single readings can be large or run the other way. Shown is part of a subset that was picked to be rich in actives. Where a call stands in place of a potency, no number is given.
Potency means the concentration at half of the fitted maximal effect.

This experiment is described as follows: Primary qHTS for delayed death inhibitors of the malarial parasite plastid, 48 hour incubation. The conditions noted are these: P. falciparum luciferase growth in erythrocytes; series mostly up to 28.7 µM. In outline: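 In quantitative HTS format, infected erythrocytes bearing luciferase-reporter parasites were treated for a single generation at 37 C. Luminescence after adding detection reagent served as the growth measure.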
Background: In qHTS, concentration-response curves come from the screen itself.
Take `CCOC(=O)c1[nH]cnc1C(=O)Nc1ccccc1C`: the Potency result was “inactive”.
Same read-out and setting: next, `Cc1cc(=O)oc2c(C)c(OCC(=O)N3CCN(Cc4ccc5c(c4)OCO5)CC3)ccc12`: “inactive”.
Turning to `COCCCNC(=O)[C@H]1N2C(=O)c3ccccc3C2SC1(C)C` (some centres not stated), the Potency entry was “inactive”.
On the same count and under the same terms, under `CCN(CC(=O)Nc1ccc(S(=O)(=O)N2CCCC2)cc1)CC(=O)Nc1cccc(OC)c1` stands “inactive”.
In the case of `CCCC(C)c1nnc(NC(=O)C2CC(=O)N(c3ccc(OCC)cc3)C2)s1` (configuration not stated), the Potency result was “inactive”.
For the compound `Cc1ccc(OC(=O)c2cncc(Br)c2)c(C)c1`, the Potency entry is “inactive”.
For `O=C(NCC1(N2CCCCC2)CCCCC1)c1ccc(NS(=O)(=O)c2ccc(F)cc2)cc1`, the Potency was 14.7 µM (active).
In the case of `COc1ccc(C2=NOC(Cn3nc(C(=O)NCc4ccc5c(c4)OCO5)cc3-c3ccccc3)C2)cc1` (configuration not stated), the Potency is 9.28 µM (active).
Regarding `CCSc1nc2sc3c(c2c(=O)[nH]1)CC(C)(C)OC3`, the Potency entry is “inactive”.
Turning to `O=C(NNc1ccccc1Cl)C(O)(c1cccc(C(F)(F)F)c1)c1cccc(C(F)(F)F)c1`, the Potency was 3.29 µM (active).
On to `COc1ccc(N(CC(=O)N2CCCCCC2)S(=O)(=O)c2ccccc2)cc1`, for which the Potency result is “inactive”.
Take `CCS(=O)(=O)N1CCCC(C(=O)NCc2ccc(C)cc2)C1` (configuration not stated): the Potency entry was “inactive”.
With `CCC1=C(OC(=O)N(CC)CC)N2C(=O)OC(=NCCc3c[nH]c4ccccc34)[C@]2(C)[C@H]2C1=CC[C@H]1C(=O)N(CC)C(=O)[C@H]12`, the Potency is 9.28 µM (active).
As to `COC(=O)c1c(C)[nH]c(C(=O)NCCc2ccc(S(N)(=O)=O)cc2)c1C`, the Potency result is “inactive”.
Same read-out and setting: under `Cc1ccc(NC(=O)CN2CCC3(O)CCCCC3C2c2ccc3c(c2)OCO3)c(C)c1` (configuration not stated) stands 10.4 µM (active); under `COc1ccc(C2(O)C(=O)Nc3ccccc32)cc1` (configuration not stated), “inactive”; under `CCc1cc2c(=O)n(-c3ccccc3)c(SCC(=O)O)nc2s1`, “inactive”.
The same measure, in the same setting: next, `O=C(NCCc1ccc(C(F)(F)F)cc1)c1ccc2c(c1)OCO2`: “inactive”; `CC(OC(=O)CN1C(=O)c2ccccc2C1=O)C(=O)c1ccccc1` (configuration not stated): “inactive”; `CCOC(=O)c1ccc(NC(=O)c2nc[nH]c2C(=O)N[C@@H](CCCCNC(=O)OC(C)(C)C)C(=O)OC(C)(C)C)cc1`: 6.57 µM (active).
In the case of `C=CCNC(=O)c1csc(-c2ccccc2)n1`, the Potency entry was “inactive”.
With `C#CCOCCOCCOCCNc1nc(N2CCN(C(=O)CCCCCCCCCCNC(=O)[C@H](CCCCN)n3cc(C)nn3)CC2)nc(N2CCN(C(=O)CCCCCCCCCCNC(=O)[C@H](CO)n3cc(CCCSC)nn3)CC2)n1`, the Potency was 0.586 µM (active).
The same measure, in the same setting: under `O=C(O)c1ccc(N/N=C/c2cn(-c3ccccc3)nc2-c2cccs2)cc1` stands 0.828 µM (active); under `O=C(Nc1cccc(NC(=O)c2ccc(Br)cc2)c1)c1ccccc1`, “inactive”; under `CCOC(=O)CNC(=O)N1c2ccccc2Sc2ccccc21`, “inactive”.
Consider `O=S1(=O)N=C(N(CCO)/N=C/c2ccccc2F)c2ccccc21`, for which the Potency result is “inactive”.
Regarding `Nc1cccc(CCc2nc3ccccc3[nH]2)c1`, the Potency entry was “inactive”.
With `Cc1cc(C)cc(NC(=O)CN2C(=O)c3ccccc3C2=O)c1`, the Potency result is “inactive”.
Turning to `CS(=O)(=O)N(CC(=O)N1CCCCCC1)c1cccc(Cl)c1Cl`, the Potency result was “inactive”.
Consider `O=C(Nc1cccc(NC(=O)c2cccc(F)c2)c1)c1ccccc1`, for which the activity change, negative = inhibition is 0% [at 0.00184 µM] (inactive).
Consider `O=S(=O)(Nc1cc(Cl)ccc1N1CCOCC1)c1ccccc1Cl`, for which the Potency is 13.1 µM (active).
As for `CCc1nc2ccc(C(=O)N3CCN(c4cccc(Cl)c4)CC3)cc2nc1CC`, the Potency entry is “inactive”.
On the same count and under the same terms, next, `O=C(NCCC1CCCCN1S(=O)(=O)c1ccccc1)C(=O)NCC1CCCO1` (configuration not stated): “inactive”; `CCCn1c(N)c(C(=O)CSc2nnc3n2CCCCC3)c(=O)[nH]c1=O`: “inactive”.
In the case of `O=C(Nc1nnc(C2CC2)s1)c1cc(Cl)sc1Cl`, the Potency result was “inactive”.
For `C#CCOCCOCCOCCNc1nc(N2CCN(C(=O)[C@H](C(C)C)n3cc(CCO)nn3)CC2)nc(N2CCN(C(=O)[C@H](C(C)C)n3cc(CCO)nn3)CC2)n1`, the Potency result is “inactive”.
In the case of `COC(=O)c1cc(OC)ccc1-c1ccc(OC)cc1`, the Potency result is “inactive”.
In the case of `CCOC(=O)N1CCN(C(=O)c2ccc(S(=O)(=O)c3ccc(C)cc3)c(NC(C)=O)c2)CC1`, the Potency entry is “inactive”.
Same read-out and setting: under `CC1CCCCN1CC(=O)NCc1ccc2c(c1)OCO2` (configuration not stated) stands “inactive”; under `O=C(CN(C(=O)c1nsc(Cl)c1Cl)c1cccc(F)c1)NC1CCCC1`, “inactive”.
As to `Cc1ccccc1CN1CCN(CC(=O)NCc2ccccn2)C1=O`, the Potency entry is “inactive”.
Take `Cc1cc(CN(C)C(=O)c2cc(COc3ccc(C)c(C)c3)on2)n[nH]1`: the Potency entry is “inactive”.
Turning to `Cc1ccc(/C=N/NC(=O)CN2CCN(Cc3ccccc3)CC2)s1`, the Potency entry was “inactive”.
On the same count and under the same terms, under `O=C(COc1cccc(Cl)c1)NCc1ccccc1` stands “inactive”; under `O=C(CCC1CCCN(C(=O)c2ccc(F)c(F)c2)C1)N1CCN(c2ccccn2)CC1` (configuration not stated), “inactive”; under `COC(=O)c1ccc(C(=O)OC)c(NC(=S)N2CCN(c3cc(Cl)ccc3C)CC2)c1`, “inactive”.
Turning to `Cc1ccc(S(=O)(=O)N2CCC(C(=O)OCC(=O)N(C)c3ccccc3)CC2)cc1C`, the Potency result is “inactive”.
On the same count and under the same terms, under `O=C(CSc1nc2ccccc2c(=O)n1CCCO)NC1CC1` stands “inactive”; under `O=Cc1c(NCCCN2CCCC2=O)c2ccccc2[nH]c1=O`, “inactive”.
`CCOc1ccc(N2C(=O)CC(N(CCc3ccc(OC)c(OC)c3)C(=S)Nc3ccccc3)C2=O)cc1` (configuration not stated): the Potency is 10.4 µM (active).
Regarding `CC(OC(=O)CCCOc1ccccc1)C(=O)Nc1ccc(Cl)cn1` (configuration not stated), the Potency result is “inactive”.
On to `COc1ccc(C(=O)O/N=C(\N)Cc2ccc(Cl)cc2Cl)cc1OC`, for which the Potency is 13.1 µM (active).
With `C=C(C)COc1ccc(-c2nc(N)ncc2-c2ccccc2OC)c(O)c1`, the Potency result was “inactive”.
In the case of `COC(=O)C1=C(c2c(C)noc2C)C[C@@H]2CC[C@H]1N2C(=O)NCc1ccc2c(c1)OCO2`, the Potency entry is “inactive”.
`Cc1cccc(OCC(=O)NCCNC(=O)c2cccnc2)c1`: the Potency result is “inactive”.
Take `Cc1ccc(NC(=O)C2CCCN2C(=O)OCc2ccccc2)cc1C` (configuration not stated): the Potency entry is “inactive”.
On the same count and under the same terms, next, `CCC(C)(C)NC(=O)C(c1ccc(O)cc1)N(C(=O)Cn1nnc2ccccc21)c1ccc(NC(C)=O)cc1` (configuration not stated): 2.08 µM (active).
For the compound `C=CCNc1scc(-c2ccccc2)[n+]1CC=C`, the Potency is 4.15 µM (active).
As for `NC(=O)COc1ccccc1C(=O)NC12CC3CC(CC(C3)C1)C2`, the Potency result is “inactive”.
Turning to `CCn1c(SCC(=O)NC2CC2)nnc1-c1ccncc1`, the Potency entry was “inactive”.
As to `CC(C)[C@@H]1COC(c2cccc(C3=N[C@H](C(C)C)CO3)c2)=N1`, the Potency entry was “inactive”.
Regarding `COc1cccc2cc(C(=O)NCc3ccc(C)cc3)c(=N)oc12`, the Potency entry is “inactive”.
Turning to `COc1cc(/C=C/C(=O)N2c3ccccc3Sc3ccc(C(F)(F)F)cc32)cc(OC)c1OC`, the Potency entry is “inactive”.
With `CCC(C)(C)NC(=O)C(c1ccccn1)N(C(=O)c1csnn1)c1ccccc1` (configuration not stated), the Potency entry was “inactive”.
With `O=c1oc(/C=C/c2ccccc2)nc2ccccc12`, the Potency result is “inactive”.
Take `COc1ccc(-n2c(-c3ccc(OC)c(OC)c3)n[nH]c2=S)cc1`: the Potency entry was “inactive”.
Turning to `COC(=O)c1nc2n(n1)C(c1ccc([N+](=O)[O-])cc1)C(C(=O)Nc1ccc(Cl)cc1)=C(C)N2` (configuration not stated), the Potency is 1.65 µM (active).
Still for that read-out and setting: under `CCc1nc(SCC(=O)Nc2ccccc2OC)n[nH]1` stands “inactive”; under `Cc1c(C)c(C)c(S(=O)(=O)NCCc2ccccn2)c(C)c1C`, “inactive”; under `CCOC(CNC(=O)C(=O)NCC(c1ccco1)N1CCN(c2ccc(OC)cc2)CC1)OCC` (configuration not stated), “inactive”.
Turning to `Cc1cccc(C(=O)Nc2nnc(S(=O)(=O)N3CCCCCC3)s2)c1`, the Potency entry was “inactive”.
The same measure, in the same setting: under `O=S(=O)(Nc1ccc(-n2cnnn2)cc1)c1ccc(Cl)cc1` stands “inactive”.
`CCc1ccc(C(=O)N2CCN(S(=O)(=O)c3sc(C(=O)O)c(C)c3C(=O)O)CC2)cc1`: the Potency result was “inactive”.
As to `COc1ccc(C(=O)CC(=O)c2ccc(C)cc2)c(O)c1`, the Potency entry was “inactive”.
On to `CCC(C)NC(=O)C1c2ccccc2C(=O)N1Cc1ccccc1` (configuration not stated), for which the Potency result is “inactive”.
`O=C(Oc1ccc2c(c1)CCC2)N1CCOCC1`: the Potency result is “inactive”.
Still for that read-out and setting: next, `COc1ccc(-n2c(C)cc(C(=O)CN3C(=O)NC4(CCc5ccccc54)C3=O)c2C)cc1` (configuration not stated): 4.15 µM (active).
On the same count and under the same terms, next, `Cc1ccc(COC(=O)CN2C(=O)NC3(CCCC3)C2=O)cc1`: “inactive”.
Consider `CCOc1ccc(NS(=O)(=O)c2ccc(C(=O)NCC(c3ccccc3OC)N3CCCC3)cc2)cc1` (configuration not stated), for which the Potency was 10.4 µM (active).
For the compound `CCOc1ccc(S(=O)(=O)N2CCCC(C(=O)N3CCC(C(N)=O)CC3)C2)cc1Cl` (configuration not stated), the Potency result was “inactive”.
Consider `COc1ccccc1-c1nc(SC)n[nH]1`, for which the Potency result is “inactive”.
As for `C[N+]12CN3CN(CN(C3)C1)C2`, the Potency is 13.1 µM (active).
Consider `CCN1CCN(c2ccc([N+](=O)[O-])cc2C(=O)c2ccc(Cl)cc2)CC1`, for which the Potency result was “inactive”.
With `C#CCOCCOCCOCCNc1nc(N2CCN(C(=O)[C@H](CCC(=O)O)n3cc(C(N)CO)nn3)CC2)nc(N2CCN(C(=O)[C@H](CCCCN)n3cc(C(N)CC(C)C)nn3)CC2)n1` (some centres not stated), the Potency result was “inactive”.
Take `COC(=O)c1cn(C(=O)c2ccc(Cl)cc2)c2ccccc12`: the Potency result was “inactive”.
`COc1ccc([N+](=O)[O-])cc1NCC(=O)c1ccc(C)cc1`: the Potency entry was “inactive”.
On the same count and under the same terms, next, `COC(=O)C1=C(c2cccc(OCc3ccccc3)c2)C[C@@H]2CC[C@H]1N2C(=O)NCc1ccc(Br)cc1`: 11.7 µM (active).
`Fc1ccc(Cn2nnnc2C(c2cccs2)N2CCCCCC2)cc1` (configuration not stated): the Potency is 13.1 µM (active).
The same measure, in the same setting: under `O=C(Nc1ccc(Cl)c(Cl)c1)c1ccccc1NC(=O)C1CC=CCC1C(=O)O` (configuration not stated) stands “inactive”.
In the case of `COC(=O)[C@]1(C)CCC[C@@]2(C)C3CC[C@]4(OC(C)=O)C[C@@]3(CCC21)CC4=NO` (some centres not stated), the Potency result is “inactive”.
Regarding `CN(C)CCSc1nc(N)c2c3c(sc2n1)COC(C)(C)C3`, the Potency result was “inactive”.
Regarding `COc1ccccc1N1CCN(Cc2cc(OC)c3c(c2)OCO3)CC1`, the Potency entry is “inactive”.
Turning to `Cc1ccc(NC(=O)OCCNC(=O)c2ccncc2)cc1`, the Potency result is “inactive”.
For the compound `C[n+]1ccccc1C1CCCC/C1=N\Nc1ccc([N+](=O)[O-])cc1[N+](=O)[O-]` (configuration not stated), the Potency is 3.7 µM (active).
For `Cc1occc1-c1nnc(SCC(=O)NC2(C#N)CCCC2)n1C`, the Potency entry is “inactive”.
Regarding `CCOC(=O)c1c(-c2ccccc2)oc2ccc(OCC(=O)NN)cc12`, the Potency entry is “inactive”.
Regarding `CCOc1ccccc1C(=O)NCCCn1ccnc1`, the Potency result was “inactive”.
For the compound `O=C(c1ccco1)N1CCN(C(=S)Nc2cc(F)cc(F)c2)CC1`, the Potency result is “inactive”.
Consider `O=C(NCc1ccncc1)C(=O)NCC1OCCN1S(=O)(=O)c1ccc(Br)cc1` (configuration not stated), for which the Potency entry is “inactive”.
Take `O=S(=O)(c1ccc(F)cc1)N1CCN(C(=S)NC2CCCC2)CC1`: the Potency was 7.38 µM (active).
For the compound `CC(C)n1c(C(O)c2ccccc2)nc2ccccc21` (configuration not stated), the Potency result is “inactive”.
`COc1ccc(-c2nnc(SCc3cccnc3)o2)cc1`: the Potency result is “inactive”.
As to `O=C(CSc1ccc2nnc(-c3ccccc3)n2n1)N1CCCc2ccccc21`, the Potency is 13.1 µM (active).
`CC(=O)Nc1ccc(-c2nc3ccccc3o2)cc1`: the Potency entry was “inactive”.
Same read-out and setting: next, `CCC(c1nnc(SCC(=O)NNC(=O)c2ccccc2)n1Cc1ccccc1)N(C)C` (configuration not stated): “inactive”; `CCSc1nc2sc3c(c2c(=O)n1-c1ccc(C)cc1)CCN(C)C3`: 2.62 µM (active); `O=C(N/N=C/c1cccc(OC(=O)c2ccc([N+](=O)[O-])cc2)c1)c1cccnc1`: “inactive”.
